Screens: PubChem, several laboratories
The list is not random: actives were taken first. Their share in the collection is about 2.6%.
AI-2 QS mod: modulates the Vibrio harveyi AI-2 quorum sensing system. 0.4% of 300,000 active. activity change, % at 7.5 µM. Vibrio harveyi JMH597 AI-2 luminescence/OD600 ratio, 9 h; hits give low values; strain lacks LuxN and CqsS sensors; 0 = neutral-control median; in the data active = activity change below about -75%, passing the limit was not always enough;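 also: luminescence divided by OD600 gain over 9 h not by final OD600 alone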
PHOSPHO1 inh: inhibitors of human PHOSPHO1 phosphatase. inhibition, % at 13.3 µM. AID 1565. 1.1% of 290,000 active. Q8TCT1. recombinant PHOSPHO1, absorbance phosphatase assay; in the data active = inhibition above about 60%
Target sequence (Q8TCT1 whole entry, looked up): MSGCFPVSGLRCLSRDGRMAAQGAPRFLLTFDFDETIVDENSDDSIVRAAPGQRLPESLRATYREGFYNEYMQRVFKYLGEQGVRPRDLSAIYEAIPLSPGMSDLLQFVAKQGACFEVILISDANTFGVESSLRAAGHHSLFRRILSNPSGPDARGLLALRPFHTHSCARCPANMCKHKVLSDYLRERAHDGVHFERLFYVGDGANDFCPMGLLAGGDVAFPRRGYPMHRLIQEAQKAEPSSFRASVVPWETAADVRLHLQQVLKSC
PABP1 MLLE inh: inhibitors of microRNA-mediated deadenylation, human PABP1 MLLE binding | 0.36% of 360,000 active | inhibition, % at 20 µM | GST-MLLE / FITC-PAM2 fluorescence polarization | P11940 | AID 588489; in the data active = inhibition above about 35%, passing the limit was not always enough;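 also: plate controls were DMSO wells with GST-MLLE for no effect and wells lacking GST-MLLE protein for full effect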
eIF4H inh: inhibitors of RNA binding by human eIF4H | Q15056 | eIF4H fluorescence polarization binding assay | inhibition, % at 35 µM | 0.94% of 290,000 active | AID 2012;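 also: calls also rest on retests at 20 µM and on dose response follow-up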
PABP polyA inh: blocks human PABP binding to poly(A) RNA; P11940; fluorescence polarization; calls only at 35 µM; 1% of 290,000 active;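 also: calls also rest on retests at 20 µM and on dose response follow-up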
ABCB6 inh 2: blocks the human ABCB6 transporter; fluorescence ratio to DMSO, % at 10 µM; K562-ABCB6 porphyrin accumulation, flow cytometry, 1 h; hits give low values; Q9NP58; 0.19% of 360,000 active;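 active = fluorescence ratio to DMSO below 75%, the collection mean minus 3 SD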;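 also: signal is porphyrin accumulated inside mitochondria; 100% equals median channel fluorescence of DMSO control wells; lower ratio means ABCB6 inhibition with less porphyrin fluorescence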
ABCB6 blocker 1: human ABCB6 transporter inhibition | 700 tested, under 10 active | K562-ABCB6 porphyrin accumulation, flow cytometry, 1 h; hits give low values | shares compounds with ABCB6 inh 2 | ratio response (% of DMSO), % at 10 µM | AID 602430;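 active = repeat-averaged ratio response below 75% of DMSO, the collection mean minus 3 SD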;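 also: median porphyrin fluorescence at 575 nm with 488 nm excitation from mitochondria; lower ratio means less porphyrin signal so ABCB6 inhibition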
* marks the source's active call; other numbers are inactive results; i = inactive; u = inconclusive; x = no result shown. Unless noted, no rule for the calls is given here.

SMILES	AI-2 QS mod	PHOSPHO1 inh	PABP1 MLLE inh	eIF4H inh	PABP polyA inh	ABCB6 inh 2	ABCB6 blocker 1
CC(=O)Nc1ccc(C(=O)N2CCCCC2c2cc(C(=O)Nc3ccccc3Cl)no2)cc1 (centres undefined)	x	x	7	x	x	102	x
O=C1CCCCC1Nc1ccc([N+](=O)[O-])cc1 (centres undefined)	x	x	0	x	x	88	x
CCOC(=O)N1CCC(NC(=O)C2CCCN(S(=O)(=O)c3ccc4c(c3)oc(=O)n4C)C2)CC1 (centres undefined)	14	-1	4	-3	i	97	x
CCCCNC(=S)N=Nc1c(O)[nH]c2ccccc12	42	8	31	1	i	93	x
O=C(Nc1cccc(Cl)c1)NC1CCN(C2CCCCC2)C1 (centres undefined)	11	24	-13	-12	i	47*	100
COc1ccc(C(=O)NC2=NCCS2)cc1	-7	x	5	-4	i	74*	97
O=C(NCc1cccc(C(F)(F)F)c1)c1ccc2nc([C@H]3C[C@H](O)[C@@H](CO)O3)[nH]c2c1	x	x	-3	x	x	103	x
c1ccc(CCc2nn3c(-c4ccncc4)nnc3s2)cc1	10	-21	26	0	i	103	x
CNC(=S)N/N=C/c1ccc(-c2ccc(Cl)c([N+](=O)[O-])c2)o1	35	17	22	-4	i	105	x
CC(C)(C)c1cc(OC(=O)c2ccncc2)ccc1O	x	19	3	-6	i	98	x
CC(C)(C)CNC(=O)C1(C)CCN1C(=O)c1ccccc1CCc1ccccc1 (centres undefined)	x	x	3	x	x	93	x
COc1cccc(OC)c1C(=O)Nc1ccc(NC(=O)c2ccco2)cc1	28	-10	9	-6	i	98	x
CC1(C(=O)NS(=O)(=O)c2ccccc2Cl)CCN1C(=O)C1(c2ccc(Cl)cc2)CC1 (centres undefined)	x	x	-5	x	x	94	96
COc1cccc(NC(=S)NNC(=O)C(C)n2nc(C)c([N+](=O)[O-])c2C)c1 (centres undefined)	22	20	6	12	i	100	x
CN1Cc2c(N3CCOCC3)nc3sc(C(=O)c4ccccc4)c(N)c3c2CC1(C)C	16	28	-9	-6	i	93	x
O=S(=O)(c1ccccc1)N1CCN(C2CCN(Cc3ccccc3)CC2)CC1	15	13	-2	0	i	100	x
O=S1(=O)N=C(Nc2ccc(N3CCOCC3)cc2)c2ccccc21	18	-42	4	-13	i	101	x
CCOC(=O)C1CCN(S(=O)(=O)c2ccc(Br)c(OCC)c2)CC1	2	9	-7	3	i	91	99
CCOc1ccc(C(C(=O)NCC2CCCO2)N(Cc2cccnc2)C(=O)c2snc(C(N)=O)c2N)cc1 (centres undefined)	5	18	-5	6	i	74*	102
COc1ccccc1N1CCN(S(=O)(=O)c2ccc3nc(-c4ccccc4)[nH]c3c2)CC1	67	-5	2	-1	i	101	x
COc1ccccc1Cn1c(C)c(C(=O)NCCC#N)sc1=O	x	x	4	x	x	102	x
CCNC(=O)C1CCCN(C(=O)c2ccco2)CC1 (centres undefined)	x	x	13	x	x	94	x
CCOC(=O)c1c(NC(=O)c2ccc(N3C(=O)[C@@H]4[C@H](C3=O)[C@H]3C=C[C@@H]4C3)cc2)sc2c1CC(C)CC2 (some centres undefined)	11	-30	-7	-3	i	68*	96
O=c1[nH]c(NCCO)c(N=Cc2ccccc2)c(=O)[nH]1	5	x	22	x	x	102	x
c1ccc2c(NC3=NCCCCS3)cccc2c1	9	22	-2	-2	i	90	x
SMILES	AI-2 QS mod	PHOSPHO1 inh	PABP1 MLLE inh	eIF4H inh	PABP polyA inh	ABCB6 inh 2	ABCB6 blocker 1
CC(C)c1ccc(CNC(=O)C(=O)Nc2nccs2)cc1	-12	4	2	3	i	101	x
O=C(Nc1ccc(S(=O)(=O)NCc2ccccc2)cc1)c1ccc(Br)o1	4	-4	5	-6	i	101	x
O=C(NCCN1CCC(n2c(=O)[nH]c3ccccc32)CC1)C(c1ccccc1)c1ccccc1	x	x	x	x	x	91	x
CCCS(=O)(=O)c1ccc(COC(=O)c2ccc(NC(C)=O)cc2)cc1	-38	4	15	-3	i	102	x
Cc1ccc(S(=O)(=O)NC(=O)C2(C)CCN2C(=O)Cc2ccc(-c3ccccc3)cc2)cc1 (centres undefined)	x	x	-11	x	x	97	102
CC(Sc1nnc(-c2ccncc2)n1C)C(=O)Nc1ccc(N2CCOCC2)cc1 (centres undefined)	x	x	-11	x	x	69*	100
COc1ccc(F)cc1-c1cc(NC(C)=O)c2ncc(-c3cccc(C(F)(F)F)c3)n2c1	x	x	-3	x	x	94	x
CC1(C(=O)NS(=O)(=O)c2cccs2)CCN1C(=O)C1(c2ccccc2)CCCC1 (centres undefined)	x	x	-7	x	x	72*	96
CC(C)S(=O)(=O)C1=NSC2=NC(=O)/C(=C\c3ccc(-c4ccccc4)o3)C(=N)N21	16	-5	-25	u	i	95	x
CCOc1cc(C(=O)N2CCN(C/C=C/c3ccccc3)CC2)cc(OCC)c1OCC	42	2	-14	3	i	67*	100
CC(C)(C)c1ccc(CC(=O)N2CCC2(C)C(=O)NS(=O)(=O)c2ccccc2C(F)(F)F)cc1 (centres undefined)	x	x	9	x	x	86	100
C=CCn1c(CSc2nc3ccccc3s2)nnc1SCC(=O)OCC	-5	17	-1	-1	i	99	x
CCSc1nc2sc3c(c2c(=O)[nH]1)CC(C)(CC)OC3 (centres undefined)	5	4	-17	-4	i	61*	97
COc1ccc(NS(=O)(=O)c2cccc(C(=O)NNC(=O)c3ccccc3O)c2)cc1	40	x	7	x	x	101	x
CCN(c1ccc(NC(=O)COC(=O)c2cccs2)cc1)C(C)C	12	33	-16	-3	i	92	x
CCCCn1c(O)c2n(c1=O)Cc1ccccc1N=C2c1ccccc1	x	x	6	x	x	97	x
CCOC(=O)C1CCN(S(=O)(=O)c2ccc(NC(=O)OC)cc2)CC1	2	1	4	-7	i	109	98
